Results on five molecules are retold here after PubChem BioAssay.

Assay [1] in a line: small molecules captured by biotinylated probe aFSTL3 – biochemical, small-molecule microarray, fluorescence 635/667, stem cell growth factor project, primary screen (AID 1064).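 Note: measures binding of the biotinylated anti-FSTL3 antibody to printed compounds.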 As to conditions: higher = more signal.
Assay [2] in a line: binders from COS7 lysate, DM2A8 probe, primary screen, torsin A project, cell lysate, small-molecule microarray, fluorescence 635/667 (AID 1065). The conditions noted are these: higher = more signal, COS7 lysate expressing mutant human TOR1A.
A short description of assay [3]: small molecules captured by biotinylated probe aFGF2 – biochemical, small-molecule microarray, fluorescence 635/667, stem cell growth factor project, primary screen (AID 1067).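 Note: measures binding of biotinylated aFGF2 protein to printed compounds on slides; z-score merges feature fluorescence and signal-to-noise across triplicate slides.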 As to conditions: higher = more signal.
Assay [4] can be described thus: small molecules captured by biotinylated probe aFGF10 – biochemical, small-molecule microarray, fluorescence 635/667, stem cell growth factor project, primary screen (AID 1071).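 Note: score merges 667 nm spot intensity and signal to noise from triplicate slides.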 The conditions noted are these: higher = more signal.
Assay [5] addresses Neurogenic locus notch homolog protein 2 (Homo sapiens) (UniProt Q04721). The experiment in a line: small molecules binding Notch2 protein – biochemical, small-molecule microarray, 635 nm fluorescence, stem cell growth factors, primary screen (AID 1073). As to conditions: higher = more signal.
Assay [6] has as its target Pro-neuregulin-1, membrane-bound isoform (Homo sapiens) (UniProt Q02297). The experiment in a line: small molecules binding neuregulin-1 protein – biochemical, small-molecule microarray, fluorescence 635/667, psychiatric disease protein project, primary screen (AID 1075).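 Note: score combines 667 nm spot fluorescence with signal to noise.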 As to conditions: NRG1 binding, 635 nm fluorescence, higher = more signal.
For assay [7], the system named is Neuregulin-1 EGF-like domain. The experiment in a line: small molecules binding NRG1 EGF domain – biochemical, small-molecule microarray, 635 nm fluorescence, primary screen (AID 1081).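 Note: binding of the protein to compounds printed on small-molecule microarray slides.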 The conditions noted are these: higher = more signal.
Assay [8] in a line: FRG1 expression reporter modulators in myotubes – cell-based, C2C12 myotubes, firefly/Renilla luciferase, luminescence, FRG1 inhibition for FSHD, primary screen (AID 1084). As to conditions: FRG1 promoter luciferase, higher = more signal, called active from +8 up or from −8 down.
Assay [9] is described as follows: small molecules captured by biotinylated probe aFST – biochemical, small-molecule microarray, fluorescence 635/667, stem cell growth factor project, primary screen (AID 1086).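 Note: score merges 667 nm fluorescence with signal-to-noise of each printed compound spot.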 The conditions noted are these: higher = more signal.
The nature of assay [10]: binders of probe aHhip on microarray, primary screen, stem cell growth factor project, biochemical, small-molecule microarray, fluorescence 635/667 (AID 1087).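 Note: score merges spot fluorescence at 667nm with spot signal to noise ratio.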 The conditions noted are these: higher = more signal.
The test system of assay [11] is PRMT1 (protein arginine N-methyltransferase 1). The experiment in a line: small molecules binding arginine methyltransferase PRMT1 – biochemical, small-molecule microarray, 635 nm fluorescence, primary screen (AID 1088).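 Note: binding of Prmt1 protein to compounds spotted on small-molecule microarray slides.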 The conditions noted are these: higher = more signal.
A short description of assay [12]: growth effects on S. cerevisiae YJM789 – YJM789 clinical isolate, OD600, 24 h, basal, primary screen (AID 1089).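 Note: growth of clinical yeast isolate S. cerevisiae YJM 789 seeded 1000 cells per well; test concentration not given here.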 The conditions noted are these: higher = more signal, called active from +8 up or from −8 down.
Assay [13] is described as follows: S. pombe growth modifiers, basal conditions – strain 972, OD600, 24 h, no modulator, primary screen (AID 1090).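 Note: basal condition with compound alone and no growth modifier present; test concentration not given here.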 The conditions noted are these: S. pombe 972 growth, higher = more signal, called active from +8 up or from −8 down.
Assay [14] in a line: budding yeast growth modifiers under rapamycin – strain BY4716, OD600, 96 h, primary screen (AID 1091). Note: test concentration not given here. As to conditions: S. cerevisiae BY4716 + rapamycin, higher = more signal, called active from +8 up or from −8 down.
Assay [15] deals with Torsin-1A-interacting protein 2 (Homo sapiens) (UniProt Q8NFQ8). The experiment in a line: small molecules binding lysate-expressed LULL1 – cell lysate, human LULL1 lysate, 635/667 nm fluorescence, primary screen (AID 1092).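 Note: probe is lysate of COS7 cells overexpressing human LULL1; score merges per-feature 667 nm fluorescence with signal-to-noise.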 The conditions noted are these: small-molecule microarray, hLULL1 lysate binding, 635 nm fluorescence; higher = more signal.
The nature of assay [16]: optical density change of DRC41 E. coli – strain DRC41, OD650, 24 h, E. coli filamentation project, primary screen (AID 1093).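 Note: MC1000 strain lacking acrAB efflux and sulA so SOS filamentation is blocked; test concentration not given here.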 The conditions noted are these: E. coli DRC41 growth, higher = more signal, called active from +8 up or from −8 down.
Assay [17] in a line: probe aLefty2 binding to arrayed compounds – biochemical, biotinylated probe, 635/667 nm fluorescence, primary screen (AID 1094).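 Note: score merges spot fluorescence near 667 nm with spot signal-to-noise ratio.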 The conditions noted are these: small-molecule microarray, higher = more signal.
Assay [18] concerns Noggin (protein binding on small-molecule microarray). Put plainly: small molecules binding Noggin protein – biochemical, 635/667 nm fluorescence, primary screen (AID 1095).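 Note: score merges 667 nm feature fluorescence with signal to noise over triplicate slides.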 The conditions noted are these: 635 nm fluorescence, higher = more signal.
The target of assay [19] is Neurogenic locus notch homolog protein 3 (Homo sapiens) (UniProt Q9UM47). Put plainly: small molecules binding NOTCH3 protein – biochemical, 635/667 nm fluorescence, primary screen (AID 1096). As to conditions: small-molecule microarray, 635 nm fluorescence, higher = more signal.
The nature of assay [20]: probe aEGFR binding to arrayed compounds – biochemical, biotinylated probe, 635/667 nm fluorescence, primary screen (AID 1097).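 Note: probe is a biotinylated anti-EGFR antibody binding compounds printed on slides; score combines fluorescence near 667 nm and signal to noise of each spot.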 The conditions noted are these: small-molecule microarray, higher = more signal.

The source made the active and inactive calls.

Torsin-1A-interacting protein 2 (Homo sapiens), sequence (Q8NFQ8 whole entry, looked up): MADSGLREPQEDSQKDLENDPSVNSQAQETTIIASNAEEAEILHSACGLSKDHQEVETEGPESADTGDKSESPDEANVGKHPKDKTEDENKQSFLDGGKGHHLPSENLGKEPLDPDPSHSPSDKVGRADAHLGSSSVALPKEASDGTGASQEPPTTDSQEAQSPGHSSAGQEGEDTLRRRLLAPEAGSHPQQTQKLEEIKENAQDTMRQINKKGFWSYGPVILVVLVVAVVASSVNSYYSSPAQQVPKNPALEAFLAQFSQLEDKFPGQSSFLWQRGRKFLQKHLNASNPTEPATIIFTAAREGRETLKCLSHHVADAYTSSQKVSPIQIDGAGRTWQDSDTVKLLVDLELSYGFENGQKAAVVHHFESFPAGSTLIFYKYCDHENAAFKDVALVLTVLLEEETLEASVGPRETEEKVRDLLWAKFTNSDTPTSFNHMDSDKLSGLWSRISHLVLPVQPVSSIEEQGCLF
Neurogenic locus notch homolog protein 2 (Homo sapiens), sequence (Q04721 whole entry, looked up, canonical isoform): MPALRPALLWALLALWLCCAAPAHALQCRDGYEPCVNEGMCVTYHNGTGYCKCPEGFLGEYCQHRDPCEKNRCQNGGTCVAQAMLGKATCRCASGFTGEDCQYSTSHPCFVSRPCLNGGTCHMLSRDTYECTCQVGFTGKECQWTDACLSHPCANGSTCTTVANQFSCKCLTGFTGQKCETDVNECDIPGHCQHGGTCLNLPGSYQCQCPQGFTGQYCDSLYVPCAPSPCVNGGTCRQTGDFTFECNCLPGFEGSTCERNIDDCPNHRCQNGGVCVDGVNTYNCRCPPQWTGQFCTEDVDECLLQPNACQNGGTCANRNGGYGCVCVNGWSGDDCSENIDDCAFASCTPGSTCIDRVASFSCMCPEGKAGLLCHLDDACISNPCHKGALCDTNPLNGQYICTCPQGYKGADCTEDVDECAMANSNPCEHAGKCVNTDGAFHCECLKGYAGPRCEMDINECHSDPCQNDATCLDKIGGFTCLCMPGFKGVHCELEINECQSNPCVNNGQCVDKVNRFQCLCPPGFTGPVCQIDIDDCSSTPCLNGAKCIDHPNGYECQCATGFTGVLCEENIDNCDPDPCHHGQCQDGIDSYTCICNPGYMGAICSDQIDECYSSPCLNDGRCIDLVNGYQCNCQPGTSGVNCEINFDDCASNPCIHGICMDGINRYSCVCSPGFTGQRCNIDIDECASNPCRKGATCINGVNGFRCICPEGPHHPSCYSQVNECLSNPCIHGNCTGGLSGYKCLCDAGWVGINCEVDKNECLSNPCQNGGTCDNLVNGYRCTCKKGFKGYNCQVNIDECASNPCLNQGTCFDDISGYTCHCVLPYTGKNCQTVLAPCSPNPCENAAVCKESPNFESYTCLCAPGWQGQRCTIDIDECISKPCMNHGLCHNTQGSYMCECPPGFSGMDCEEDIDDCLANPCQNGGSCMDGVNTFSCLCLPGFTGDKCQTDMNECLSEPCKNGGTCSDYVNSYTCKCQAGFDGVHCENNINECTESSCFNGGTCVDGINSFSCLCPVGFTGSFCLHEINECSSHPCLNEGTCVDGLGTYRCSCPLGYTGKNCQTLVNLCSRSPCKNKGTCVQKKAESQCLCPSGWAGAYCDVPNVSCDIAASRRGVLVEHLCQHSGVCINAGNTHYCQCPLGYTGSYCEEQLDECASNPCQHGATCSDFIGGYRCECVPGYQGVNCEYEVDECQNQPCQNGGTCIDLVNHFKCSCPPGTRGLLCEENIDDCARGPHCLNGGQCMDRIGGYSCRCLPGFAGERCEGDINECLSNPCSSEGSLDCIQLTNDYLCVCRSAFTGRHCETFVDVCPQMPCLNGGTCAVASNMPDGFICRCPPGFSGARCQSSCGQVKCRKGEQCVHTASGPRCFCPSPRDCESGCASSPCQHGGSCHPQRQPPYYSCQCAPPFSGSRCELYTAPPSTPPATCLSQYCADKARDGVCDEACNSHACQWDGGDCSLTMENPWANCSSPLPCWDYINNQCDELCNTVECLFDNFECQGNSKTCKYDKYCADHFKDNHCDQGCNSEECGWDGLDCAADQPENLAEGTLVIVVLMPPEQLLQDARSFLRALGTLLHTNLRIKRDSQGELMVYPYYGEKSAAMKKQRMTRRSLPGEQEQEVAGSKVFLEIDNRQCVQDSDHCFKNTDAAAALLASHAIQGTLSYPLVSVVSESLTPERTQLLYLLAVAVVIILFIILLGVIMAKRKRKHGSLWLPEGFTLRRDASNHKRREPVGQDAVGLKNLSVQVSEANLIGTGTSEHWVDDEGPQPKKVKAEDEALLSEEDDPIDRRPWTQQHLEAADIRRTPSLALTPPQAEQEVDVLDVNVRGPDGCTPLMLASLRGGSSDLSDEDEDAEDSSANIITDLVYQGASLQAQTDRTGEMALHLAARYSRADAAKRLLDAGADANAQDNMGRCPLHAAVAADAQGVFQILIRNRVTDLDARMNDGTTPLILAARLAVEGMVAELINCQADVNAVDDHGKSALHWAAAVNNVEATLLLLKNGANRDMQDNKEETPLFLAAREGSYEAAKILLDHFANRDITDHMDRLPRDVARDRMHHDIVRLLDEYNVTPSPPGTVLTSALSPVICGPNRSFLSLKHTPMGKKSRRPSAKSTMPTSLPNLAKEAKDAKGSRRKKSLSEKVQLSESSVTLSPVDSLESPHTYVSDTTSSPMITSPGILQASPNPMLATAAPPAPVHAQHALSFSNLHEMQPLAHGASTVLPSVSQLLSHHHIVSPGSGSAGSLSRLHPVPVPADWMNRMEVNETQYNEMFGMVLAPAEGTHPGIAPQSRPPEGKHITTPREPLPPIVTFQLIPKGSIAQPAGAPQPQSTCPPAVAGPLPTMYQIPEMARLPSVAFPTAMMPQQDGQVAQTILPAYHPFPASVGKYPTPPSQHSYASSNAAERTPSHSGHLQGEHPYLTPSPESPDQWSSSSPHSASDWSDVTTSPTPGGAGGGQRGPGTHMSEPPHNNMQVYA
Pro-neuregulin-1, membrane-bound isoform (Homo sapiens), sequence (Q02297 whole entry, looked up, the tested form may be a part, canonical isoform): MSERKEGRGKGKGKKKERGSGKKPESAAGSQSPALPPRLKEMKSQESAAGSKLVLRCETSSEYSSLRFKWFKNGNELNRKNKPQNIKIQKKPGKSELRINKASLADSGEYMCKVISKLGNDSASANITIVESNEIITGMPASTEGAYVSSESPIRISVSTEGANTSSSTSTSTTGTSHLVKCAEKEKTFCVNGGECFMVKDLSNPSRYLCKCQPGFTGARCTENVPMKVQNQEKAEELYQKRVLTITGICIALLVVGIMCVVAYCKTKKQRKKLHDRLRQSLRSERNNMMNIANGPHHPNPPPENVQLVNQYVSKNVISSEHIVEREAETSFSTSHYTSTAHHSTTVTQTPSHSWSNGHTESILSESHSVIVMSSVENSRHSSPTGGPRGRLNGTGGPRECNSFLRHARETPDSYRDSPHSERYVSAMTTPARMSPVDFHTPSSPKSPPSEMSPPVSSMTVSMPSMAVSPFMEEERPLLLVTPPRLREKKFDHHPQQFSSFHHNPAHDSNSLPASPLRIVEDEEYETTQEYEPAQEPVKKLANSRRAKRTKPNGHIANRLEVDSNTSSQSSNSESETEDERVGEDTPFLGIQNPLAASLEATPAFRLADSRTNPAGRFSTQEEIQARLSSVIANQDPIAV

Turning to `COC(=O)c1c(CC[C@@H](CO)NC(=O)Nc2ccc(OC)cc2)oc(C(=O)Cc2ccccc2)c1C(=O)OC`, the composite z-score in [1] was -0.211; in assay [2] it was 0.469; in assay [3] it was -0.0924; in [4], 0.411; in [5], 0.704; in assay [6] it was 0.191. Further, the composite z-score in [7] was 1.03; in assay [9] it was -0.0409; in assay [10] it was -0.0672; in assay [11], 0.477; in assay [15], 0.478; in assay [17], -0.0233. In addition, the composite z-score was 0.414 in [18], 0.101 in assay [19] and -0.0252 in assay [20]. Also, the z-score was -0.814 (inactive) in assay [8]; 1.54 (inactive) in assay [12]; -1.21 (inactive) in assay [13]; 2.23 (inactive) in assay [14]; 1.85 (inactive) in assay [16].

Take `O=C(NC1CC1)[C@@H]1c2ccccc2C(=O)N(Cc2ccccc2C(F)(F)F)[C@H]1c1ccc(CO)cc1`: the composite z-score in assay [1] is -0.432; in assay [2] it was 0.436; in assay [3], -0.116; in [4], 0.39; in assay [5], 0.693; in assay [6], 0.988. In addition, the composite z-score was 1.26 in assay [7]; 0.336 in assay [9]; -0.226 in [10]; 1.57 in assay [11]; 2.27 in [15]; -0.15 in assay [17]. For the same molecule, the results for the composite z-score in assay [18], in assay [19] and in assay [20] were 0.458, 1.13 and -0.039, respectively. Besides, the z-score in assay [8] is -1.64 (inactive); in [12] it was -0.541 (inactive); in assay [13], -1.77 (inactive); in [14], -0.731 (inactive); in [16], 1 (inactive).

Take `COc1ccc([Si](C)(C)[C@@H]2[C@@H](CCn3cc([C@H](O)c4ccccc4)nn3)O[C@]3(C(=O)N(C)c4c(Br)cc(C)cc43)[C@H]2C)cc1`: the composite z-score was 0.114 in assay [1]; 0.301 in assay [2]; -0.116 in assay [3]; -0.246 in assay [4]; -0.802 in assay [5]; -0.115 in [6]. Besides, the composite z-score is -0.288 in [7]; -0.43 in assay [9]; 0.154 in [10]; -0.0221 in assay [11]; 0.215 in assay [15]; -0.0295 in [17]. Also, the composite z-score in assay [18] was 0.0639; in assay [19] it was -0.707; in assay [20], 0.0089. The z-score in assay [8] was -2.54 (inactive); in assay [12] it was -2.54 (inactive); in assay [13] it was -0.793 (inactive); in assay [14], 0.406 (inactive); in assay [16], 2.87 (inactive).

`O=C1O[C@@H](c2ccccc2)[C@@H](c2ccccc2)N2[C@@H](c3ccc(OCCO)cc3)[C@]3(C(=O)Nc4ccc(C#CC5(O)CCCCCC5)cc43)[C@@H](C(=O)NC[C@H](O)c3ccccc3)[C@H]12`: the composite z-score in assay [1] is 0.0882; in assay [2] it was 1; in assay [3] it was -0.0258; in assay [4], 1.06; in [5], 1.42; in assay [6], 1.43. Besides, the composite z-score in [7] is 1.26; in [9] it was 0.934; in assay [10], -0.191; in [11], 1.55; in assay [15], 2.3; in assay [17], 0.0844. Moreover, the composite z-score was 0.982 in [18], 1.04 in assay [19] and -0.0332 in assay [20]. For the same molecule, the z-score in [8] was -0.222 (inactive); in assay [12] it was 1.24 (inactive); in assay [13], 1.21 (inactive); in [14], 5.49 (inactive); in assay [16], 3.13 (inactive).

Take `COc1ccc(/C=C/C(=O)c2cccc(OCC(=O)OC(C)(C)C)c2)cc1`: the composite z-score was 0.158 in assay [1]; 0.0968 in assay [2]; -0.17 in assay [3]; -0.672 in assay [4]; -0.466 in assay [5]; 0.421 in assay [6]. For the same molecule, the composite z-score is 0.284 in [7]; -0.126 in assay [9]; -0.226 in [10]; 0.898 in [11]; 1.21 in [15]; -0.102 in assay [17]. In addition, the composite z-score was -0.584 in assay [18], -0.974 in [19] and -0.304 in [20]. For the same molecule, the z-score in assay [8] was 4.17 (inactive); in assay [12], 0.0268 (inactive); in assay [13], -2.14 (inactive); in [14], 10.9 (active); in assay [16] it was 0.328 (inactive).
